Screening data as filed in PubChem.
CCT modulator = changes cytosolic chaperonin activity; purified chaperonin ATPase assay, HTRF ADP detection, 30 min; activity change, % (test concentration not listed), hits read low; actives 0.3% (n = 360,000); AID 651819; in the data active means activity change below about -30%
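TRiC (40 or 20 nM final, by batch activity) in 30 mM Tris pH 7.4, 100 mM KCl, 5 mM MgCl2, 1 mM DTT was treated with compound at 76 uM single dose, then 10 uM ATP, 30 min at 37 °C. ADP was read by HTRF Transcreener.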
CtBP-E1A inh = blocks the CtBP interaction with E1A; activity change, % (no concentration beside the values); AlphaScreen GST-E1A/His-CtBP binding, 1536-well; stronger effect = lower value; actives 0.49% (n = 340,000)
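In 5 uL wells, 23 nL compound meets equimolar GST-E1A and His-CtBP (5X stock 125 nM each) for 2 h, 37 °C. Beads (5X, 50 ug/mL) then 1 h, 37 °C, dark.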
pAkt inh = inhibitors of Akt phosphorylation; Neuro2A IGF-stimulated pAkt S473 HTRF, 20 min; stronger effect = lower value; activity change, % for hits at 50 µM; actives 0.32% (n = 360,000); AID 651550; in the data active means activity change below about -80%; inconclusive means mostly about -51% to -80%
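Single-point screen (50 µM final compound) in Neuro2A cells stimulated 20 min with 6 nM IGF at 37 deg C. After lysis, Ser473-phosphorylated Akt read by HTRF (ex 330 nm, em 615/665 nm) as the 665/615 ratio.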
Six1-Eya2 inh = inhibitors of human Six1/Eya2 interaction. activity change, % (no concentration beside the values). Q15475+O00167. AlphaScreen GST-Six1/His-Eya2 binding, biochemical; stronger effect = lower value. actives 0.56% (n = 360,000)
Target sequence (O00167 whole entry, looked up): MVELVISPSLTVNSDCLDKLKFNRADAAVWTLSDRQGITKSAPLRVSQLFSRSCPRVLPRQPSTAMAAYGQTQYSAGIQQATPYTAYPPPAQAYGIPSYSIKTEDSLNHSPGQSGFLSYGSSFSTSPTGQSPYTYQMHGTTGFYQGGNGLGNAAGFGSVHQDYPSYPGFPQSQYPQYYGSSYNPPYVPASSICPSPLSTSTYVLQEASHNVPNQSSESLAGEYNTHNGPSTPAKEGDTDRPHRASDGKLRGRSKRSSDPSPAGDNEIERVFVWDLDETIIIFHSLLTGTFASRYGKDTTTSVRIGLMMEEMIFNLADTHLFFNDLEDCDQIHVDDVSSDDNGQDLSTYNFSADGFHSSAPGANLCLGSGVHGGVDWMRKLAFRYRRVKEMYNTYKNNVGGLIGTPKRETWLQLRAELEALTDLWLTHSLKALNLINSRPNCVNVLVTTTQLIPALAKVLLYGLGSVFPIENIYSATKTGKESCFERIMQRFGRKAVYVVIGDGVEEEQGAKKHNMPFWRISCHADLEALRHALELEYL
Target sequence (Q15475 whole entry, looked up): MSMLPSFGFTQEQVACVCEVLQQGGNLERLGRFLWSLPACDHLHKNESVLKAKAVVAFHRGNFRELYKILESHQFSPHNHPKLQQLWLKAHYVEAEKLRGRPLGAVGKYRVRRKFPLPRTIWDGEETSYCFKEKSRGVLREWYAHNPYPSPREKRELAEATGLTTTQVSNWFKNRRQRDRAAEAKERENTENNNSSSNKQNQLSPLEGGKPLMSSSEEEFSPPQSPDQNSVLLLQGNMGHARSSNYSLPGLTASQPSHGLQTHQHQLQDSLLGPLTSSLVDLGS
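Six1/Eya2 binding was read as AlphaScreen signal after compounds were pinned into GST-Six1 plus His-tagged Eya2 (5X stock 250/500 nM) in pH 8.0 Tris/NaCl/TCEP buffer, beads added, then incubated 1 h, 37 C, dark.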
The depositor's hits bear a star; i = inactive; ? = inconclusive; . = not tested or not shown. Compounds with a hit are over-represented: about 1.2% of the library has one in this group of screens. Unless noted, no stated cut-off is given here; in the data, active means activity change below about -65%; inconclusive means mostly about -30% to -63%; inactive means weaker than that. On the % scale 0 is the no-effect control and ±100 the full control effect.

SMILES	CCT modulator	CtBP-E1A inh	pAkt inh	Six1-Eya2 inh
CCCCn1c(O)c(/C=N/NC(=O)c2ccncc2)c(=O)[nH]c1=S	-1.5	-29.3	i	-84.9*
CC1CCCCN1C(=O)c1ccc(N2CC3CC(C2)c2cccc(=O)n2C3)c([N+](=O)[O-])c1 (stereo not drawn)	0.4	-2.7	i	6.4
CC(=O)c1cccc(NC(=O)N2C[C@H]3C[C@@H](C2)c2cccc(=O)n2C3)c1	-1.7	8.7	i	4.7
CC(C)C12CN3CC(C(C)C)(CN(C1)C3c1cccnc1)C2=O (stereo not drawn)	-4.0	3.1	-108.2%*	-0.9
Oc1cccc(/C=N/NP(=S)(c2ccccc2)c2ccccc2)c1	-5.3	-10.9	-116.8%*	-6.7
N#CC(C#N)=NNc1ccc(S(N)(=O)=O)cc1	0.2	-73.6*	i	?
CCN(C=C1CC2C3CC=C4CC(O)CCC4(C)C3CCC2(C)C1=O)CC (stereo not drawn)	-0.9	2.8	i	6.1
O=C(N/N=C/c1c(O)n(C2CC2)c(=S)[nH]c1=O)c1ccccc1O	-0.4	-84.7*	i	-83.0*
COc1ccc(O)c(CN2CCCC(C(=O)c3ccccc3SC)C2)c1 (stereo not drawn)	-45.1*	-25.6	i	?
CCCCCn1c(=O)c(C(=O)NC(C)c2ccccc2)c(O)c2ccccc21 (stereo not drawn)	-0.7	-12.8	i	10.9
COc1cc2c(cc1OC)CN(c1ccc([N+](=O)[O-])c(C(F)(F)F)c1)CC2	-0.8	0.3	i	-22.7
CCCCC(=O)N/N=C/c1c(O)n(CCc2ccccc2)c(=O)[nH]c1=O	1.3	?	i	?
CCOC(=O)C1C(=O)N(C)C2(C)CC1c1cc(OC)ccc1O2 (stereo not drawn)	3.0	1.8	i	-0.2
CC(=NCCC1=CCCCC1)c1c(O)[nH]c(=O)[nH]c1=O	-2.2	5.4	-120.8%*	1.7
CN1CCc2nc(SCc3cccc(Br)c3)c(C#N)cc2C1	-1.4	-0.9	i	0.2
O=C(CN1CCOCC1)Nc1ccc(Br)cc1C(=O)c1ccccc1	-2.2	-20.3	i	-3.8
CNc1ccc2nc3ccccc3[n+](C)c2c1	1.5	.	i	-75.3*
O=C(N/N=C/c1c(O)n(-c2ccccc2)c(=O)[nH]c1=O)c1ccncc1	0.0	-17.6	i	?
Cc1cccc(-n2c(O)c(/C=N/Nc3nc4c(c(=O)n(C)c(=O)n4C)n3C)c(=O)[nH]c2=S)c1	-0.2	-73.1*	i	-89.6*
Nc1ccc(CC(N)c2csc(Nc3ncccn3)n2)cc1 (stereo not drawn)	-1.8	-75.2*	i	-66.6*
Cn1c(O)c(C(=O)c2ccccc2)c(=O)n(C)c1=O	-4.1	3.1	i	6.2
C[n+]1c2ccccc2nc2ccc(NCCO)cc21	-0.6	-69.8*	i	-72.9*
O=C(c1cn(Cc2ccccc2F)c2ncccc12)C(F)(F)F	-35.5*	24.4	i	21.9
CCCCCCC(=O)N/N=C/c1c(O)n(CCCC)c(=S)[nH]c1=O	-0.9	?	i	?
COc1ccc2[nH]c3c(c2c1)CCN=C3C	-2.9	?	i	-69.9*
SMILES	CCT modulator	CtBP-E1A inh	pAkt inh	Six1-Eya2 inh
O=C(CCN1CCOCC1)Nc1ccc(Br)cc1C(=O)c1ccccc1	-2.9	-84.9*	i	-73.9*
O=C(N/N=C/c1c(O)n(Cc2ccccc2)c(=O)[nH]c1=O)c1ccncc1	0.2	?	i	-71.8*
CN1CCN(c2ccc(N)cc2Cl)CC1	-1.7	.	i	-21.2
CN=C(SCc1ccccc1)c1c(O)n(C)c(=O)n(C)c1=O	-3.4	-11.7	-108.1%*	1.4
CN(C)CCCN=Cc1c(O)n(CCc2ccccc2)c(=O)[nH]c1=O	0.3	-0.7	i	-0.3
CC(=NCCCN1CCCCC1)c1c(O)n(Cc2ccccc2)c(=O)[nH]c1=O	-2.5	-2.6	-115.9%*	-14.8
CCCCC(=O)N/N=C/c1c(O)n(CC)c(=S)[nH]c1=O	-3.0	-0.3	i	-78.3*
CSCCC(c1nnnn1C1CCCCC1)N1CCC2(CC1)C(=O)NCN2c1ccccc1 (stereo not drawn)	-0.7	0.8	i	-6.6
Oc1c(Cl)cc(Cl)cc1CN1CCN(Cc2ccccc2)CC1	-2.1	-6.4	i	-73.1*
Cc1ccccc1-n1c(O)c(/C=N/Nc2nc3c(c(=O)n(C)c(=O)n3C)n2C)c(=O)[nH]c1=S	1.0	-78.0*	i	-67.9*
O=P(/C=C1\OCc2ccccc21)(Oc1ccccc1)Oc1ccccc1	.	-4.1	i	9.1
O=c1[nH]c(O)c(N=Nc2cc([N+](=O)[O-])ccc2O)c(=O)[nH]1	0.7	?	i	-78.1*
COc1ccc2[nH]cc(CCN)c2c1	1.9	-13.1	i	-13.4
CCCCC(=O)N/N=C/c1c(O)n(Cc2ccc(F)cc2)c(=O)[nH]c1=O	-4.4	?	i	-68.2*
COc1ccc(-n2nnnc2C(CCc2ccccc2)N2CCC3(CC2)C(=O)NCN3c2ccccc2)cc1 (stereo not drawn)	-0.8	-13.5	i	-26.7
O=C1NC(=S)N(c2ccc(F)cc2)C(=O)/C1=C\c1ccoc1	-4.7	-9.4	i	-72.3*
COC(=O)C1=C(C(=O)OC)SC2(S1)C(C(=O)OC)=C(C(=O)OC)Sc1c2ssc1=O	-0.2	5.9	i	-90.8*
CC(=NCCN1CCCCC1)c1c(O)n(Cc2ccccc2)c(=O)[nH]c1=O	-0.5	3.7	i	-0.9
[Cl][Pt+2][Cl].[NH-]C1CCCCC1[NH-] (stereo not drawn)	-0.4	-73.3*	i	?
NC(Cc1ccc(F)cc1)c1csc(Nc2ncccn2)n1 (stereo not drawn)	0.9	-68.3*	i	?
COCCn1c(O)c(/C=N/NC(=O)CSC(=S)N2CCCC2)c(=O)[nH]c1=S	-2.7	-76.0*	i	?
Cc1c(N=Nc2c(O)[nH]c(=O)[nH]c2=O)c(=O)n(-c2ccccc2)n1C	-0.1	.	i	-91.2*
Nc1ccc(-c2ccccc2)cc1	-52.5*	-2.3	i	-9.0
COc1ccc(OC(=O)N(C)C[C@H]2OCc3cnnn3CCCC(=O)N([C@H](C)CO)C[C@H]2C)cc1	-1.5	-23.0	i	5.7
C=Cn1ccnc1P(=S)(c1ccn(C)c1)c1nccn1C=C	2.3	-7.7	i	2.4
COC(=O)C1=C(c2ccc(-c3ccccc3)c(F)c2)C[C@@H]2CC[C@H]1N2C(=O)N1CCCC1	-33.0*	-19.9	i	-14.8
COC(=O)C1=C(c2ccc(-c3ccccc3)c(F)c2)C[C@@H]2CC[C@H]1N2C(=O)N1CCCCC1	1.4	-26.9	i	-11.5
COC1CC2C=C(C)C=CC=CC(=O)NC(c3ccccc3)CC=CCCC(O)CC(=O)C2=C1O (stereo not drawn)	-2.6	2.5	i	-18.5
CC1CC2CC(=O)CCC2(C)C2CCC3(C)C(O)CCC3C12 (stereo not drawn)	-0.8	0.2	i	1.1
COc1cc([N+](=O)[O-])c2ncccc2c1[N+](=O)[O-]	0.7	?	i	-83.4*
